The text below walks through data of PubChem BioAssay.

A short description of this assay: compound effects on multiple myeloma cell viability – MM1S, calcein-AM fluorescence, 48 h, basal, profiling panel (AID 1165).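 Further: viability of MM1S multiple myeloma cells under basal unstimulated conditions; test concentration not given here.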 Particulars: higher = more signal.
`CCCCCCc1nc(C2CC2)cc2c1[Si](C(C)C)(C(C)C)OC2`: the z-score was -2.26. As to `COc1ccc([Si](C)(C)[C@H]2[C@H](CCO)O[C@@]3(C(=O)N(Cc4cccc(N5C(=O)COc6ccccc65)c4)c4ccccc43)[C@@H]2C)cc1`, the z-score was -2.21. Regarding `C=C(/C(=C/C[C@H](OC(=O)c1ccncc1)c1ccc(CO)o1)c1cc(C(=O)OC)ccc1OC)C(C)C`, the z-score is -1.26.

`COC(=O)[C@@]1(Cc2ccccc2N=[N+]=[N-])N=C(c2ccc(OCCCO)cc2)O[C@H]1c1ccccc1N=[N+]=[N-]`: the z-score was -3.65. The same measure for `O=C1O[C@H](c2ccccc2)[C@H](c2ccccc2)N2[C@H]1[C@@H](C(=O)Nc1nc3ccccc3s1)[C@]1(C(=O)Nc3ccccc31)[C@H]2c1ccc(OCCO)cc1`: -1.68.

For `C=CCC(OC(C)=O)[C@@H]1[C@@H](N(Cc2cc3ccccc3o2)C(=O)c2ccc(C)cc2)c2cc(OCCCO)ccc2N1C(=O)Cc1ccc(OC)cc1` (stereo not given in full), the z-score is -0.143. The same measure for `C[C@@H]1ON(c2ccc(C(=O)OC(C)(C)C)cc2)[C@H](c2ccc(O)cc2)[C@H]1C(=O)N1C(=O)OC[C@H]1Cc1ccccc1`: -3.31. The same measure for `C=CCNC(=O)[C@H]1[C@@H]2C(=O)O[C@@H](c3ccccc3)[C@@H](c3ccccc3)N2[C@@H](c2ccc(O)cc2)[C@]12C(=O)Nc1ccc(C#CC3(O)CCCCCC3)cc12`: -1.65; for `CCCC[C@@H]1C[C@H]1[C@@H](NC(=O)Cc1ccccc1)c1ccc(-c2ccccc2)cc1`: -0.378; for `C=C(COC)/C(=C/C[C@H](OC(=O)c1ccncc1)c1ccccc1OCCO)c1cnc2ccccc2c1`: -2.28.
